D2 ag-1 = agonists of human D2 dopamine receptor (beta-arrestin); P14416; DiscoveRx PathHunter D2 beta-arrestin, luminescence, 90 min; 100% = 57 uM dopamine signal; activation, % (concentration not given with the values); 360,000 compounds, 0.084% hits; in the data active = activation above about 40%; inconclusive = between about 15% and that limit
Target sequence (P14416 whole entry, looked up): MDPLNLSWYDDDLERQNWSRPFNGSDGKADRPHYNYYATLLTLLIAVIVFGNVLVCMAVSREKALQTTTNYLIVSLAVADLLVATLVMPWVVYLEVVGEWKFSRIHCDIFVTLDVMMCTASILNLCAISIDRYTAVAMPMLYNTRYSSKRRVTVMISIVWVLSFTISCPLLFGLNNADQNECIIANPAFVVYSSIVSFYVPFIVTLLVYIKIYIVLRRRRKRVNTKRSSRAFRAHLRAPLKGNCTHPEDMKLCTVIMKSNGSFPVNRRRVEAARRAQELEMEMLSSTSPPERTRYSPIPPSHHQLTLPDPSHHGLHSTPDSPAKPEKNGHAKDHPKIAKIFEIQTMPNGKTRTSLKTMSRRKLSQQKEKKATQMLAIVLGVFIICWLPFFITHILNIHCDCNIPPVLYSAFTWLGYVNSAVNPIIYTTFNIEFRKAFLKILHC
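Agonist mode: compounds alone added to overnight-plated D2 PathHunter cells for 90 min at 37 C, with 57 uM final dopamine (EC100) defining full response. Beta-arrestin recruitment detected by chemiluminescent reagent, read after 1 h at ambient temperature.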
D2 PAM-1 = positive allosteric modulators of human D2 dopamine receptor; potentiation, % at 10 µM; P14416; 340,000 compounds, 0.34% hits; HEK293 T-REx D2, calcium flux, EC20 dopamine potentiation;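 active = potentiation over 3 SD above the plate norm, cut at about 30% in these data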
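Potentiation of an EC20 dopamine calcium response measured kinetically over 180 s, after a preceding 180 s compound-only read flagging agonists. Cells: inducible Hek293 Trex D2 line, 4000/well, cultured overnight at 30 C before dye loading.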
D2 antag = antagonizes the human D2 dopamine receptor | P14416 | HEK293 TREx D2 cells, calcium flux, dopamine EC80 | inhibition, % at 10 µM | 340,000 compounds, 2% hits; in the data active = inhibition above about 30%; inactive = below that, where a call was filed
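Overnight-induced (tetracycline, 30 C) HEK293 T-REx cells carrying force-coupled D2 receive a no-wash calcium dye, then compound, then EC80 dopamine at 180 s; signals are read kinetically throughout.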
D2 PAM-2 = human D2 receptor positive allosteric modulation | AID 624464 | potentiation, % (no concentration beside the values) | P14416 | DiscoveRx D2 beta-arrestin cells, luminescence, 90 min; 100% = 57 uM dopamine signal | 360,000 compounds, 0.23% hits; in the data active = potentiation above about 50%; inconclusive = mostly about 30% to 49%
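D2 cells co-treated with compound plus 50 nM dopamine (EC20) for 90 min at 37 deg C to detect potentiation. Beta-arrestin recruitment was read as enzyme-fragment luminescence after 1 h at ambient temperature. Full response was set by 57 uM dopamine.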
D2 ag-2 = agonists of human D2 dopamine receptor; P14416; HEK293 T-REx D2 cells, calcium flux agonist mode; activation, % at 2 µM; 340,000 compounds, 0.53% hits; AID 485358;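 active = activation over 3 SD above normal in the single-dose calcium agonist read, cut at about 30% in these data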
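In this primary screen, compounds producing a positive calcium signal within 180 s of addition to tetracycline-induced, force-coupled HEK293 Trex D2 cells are flagged; cells are dye-loaded with a no-wash calcium kit beforehand.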
A number is an active result; i = inactive; ? = inconclusive; nt = no result given. The list is not random: actives were taken first. Their share in the collection is about 2.4%.

SMILES | D2 ag-1 | D2 PAM-1 | D2 antag | D2 PAM-2 | D2 ag-2
COc1cc2c(cc1O)C(Cc1ccc(O)cc1)NCC2 (stereo unspecified) | i | i | 74 | i | i
CCn1c(Cc2ccccc2)nnc1SCC(=O)Nc1ccccc1O | i | i | 40 | i | i
COc1cc(/C=C(/C#N)c2nc3ccccc3[nH]2)ccc1OCC(=O)Nc1ccccc1C | i | i | i | i | i
CCN1CCN(P2(=O)C=C(c3ccccc3)OC(c3ccccc3)=C2)CC1 | i | i | 84 | i | i
COc1ccc(CCNC(=O)CSc2ccccc2)cc1OC | i | i | i | i | i
CCN1/C(=C/C(C)=O)Sc2ccc(OC)cc21 | i | nt | nt | i | nt
CCOC(=O)C1=C(CNCCc2ccc(Cl)cc2)NC(=O)NC1c1ccc2c(c1)OCO2 (stereo unspecified) | i | 31 | i | i | i
CCOc1ccc(-n2c(SCC(=O)NC)nnc2-c2ccco2)cc1 | i | i | 36 | i | i
CN(CC(=O)Nc1ccc(OC(F)(F)F)cc1)C(=O)/C=C/c1cc2c(cc1[N+](=O)[O-])OCO2 | i | i | 80 | i | i
Cc1cc2oc(=O)cc(CSc3nnc(-c4cccs4)o3)c2cc1C(C)C | i | i | 36 | i | i
COc1ccc2c3c(ccc2c1)C(=O)/C(=C/O)CC3 | ? | nt | nt | 52 | nt
COc1cccc(-c2c(C(=O)N/N=C(\C)c3ccncc3)nnn2-c2nonc2N)c1 | i | i | i | i | i
O=C1S/C(=C\c2ccc(Cl)cc2)C(=O)N1CCn1cnnn1 | i | 38.0 | i | i | i
Cc1ccc(Cl)cc1N1CCN(CCNC(=O)Nc2ccc(Cl)cc2)CC1 | nt | i | nt | nt | i
CCOC(=O)C1(CCOc2ccccc2)CCN(Cc2ccc(-n3cccn3)cc2)CC1 | i | i | 35 | i | i
COc1ccc(/C(N)=N/OC(=O)c2c(-c3ccccc3Cl)noc2C)cc1OC | ? | i | i | 56.5 | i
COc1ccccc1CNC(=O)Cc1csc2nc(-c3ccc(Cl)cc3)cn12 | nt | i | nt | nt | i
Cn1cnc(S(=O)(=O)N2CCCCC2c2cc(C(=O)Nc3cccc(C#N)c3)no2)c1 (stereo unspecified) | i | nt | nt | i | nt
COc1ccc(/C=C2\CCCC(C(=O)C(F)(F)F)=C2O)cc1 | i | i | i | i | i
CN1CCC(=O)N(CCSc2ccc(Br)cc2)CC1 | i | i | 53 | i | i
Cc1c(C(=O)N(C)C)sc2c1c(=O)n(-c1ccc(F)cc1)c(=O)n2Cc1ccccc1C#N | nt | i | nt | nt | i
Cc1cccc(NC(=O)c2ccc(C)c(S(=O)(=O)N3CCOCC3)c2)n1 | i | nt | nt | i | nt
O=C1c2cccc3c(N4CCCCC4)ccc(c23)C(=O)N1c1ccccn1 | i | i | i | i | 37
O=C(NCCCN1CCOCC1)c1cccc(S(=O)(=O)Nc2ccccc2Cl)c1 | i | i | i | i | i
O=c1c2ccccc2[nH]c(=S)n1CCCN1CCN(C2CCCCC2)CC1 | i | i | 82.3 | i | i
SMILES | D2 ag-1 | D2 PAM-1 | D2 antag | D2 PAM-2 | D2 ag-2
CNC(=O)c1ccc(NC(=O)C2CCN(S(=O)(=O)c3cccc(C(F)(F)F)c3)CC2)cc1 | i | i | 30 | i | i
CCc1ccc(NC(=O)C(=O)NCC(c2cccnc2)N2CCN(c3ccc(F)cc3)CC2)cc1 (stereo unspecified) | nt | i | nt | nt | i
CC(C)N(C(=O)COC(=O)[C@@H]1CC(O)CN1S(=O)(=O)c1ccc(C(C)(C)C)cc1)C(C)C (stereo partly specified) | i | i | 38 | i | i
Cc1[nH][nH]c(=O)c1C=NCc1cccnc1 | i | i | i | i | i
Cn1nc(C(C)(C)C)cc1N1C(=O)CCC1(C)C(=O)Nc1ccc2c(c1)OCCO2 (stereo unspecified) | i | nt | nt | i | nt
O=C(N1CCN(c2ccccc2)CC1)C(F)(F)C(F)F | i | i | i | i | i
Cn1c(CN2CCOCC2)c(C#N)c2ccccc21 | i | i | i | i | i
C=CCn1c(N)c(-c2nc3ccccc3n2C)sc1=S | i | 31 | i | i | i
Cc1cccc(N2CCN(Cc3ccoc3)CC2)c1C | i | i | 67.0 | i | i
O=C(CN1CCCCC1)N1CCc2ccccc21 | i | i | i | i | i
O=C(CSc1ccc(F)cc1)NNC(=O)c1ccccc1Br | i | i | i | i | i
COc1cc2nc(Nc3ccc(C)c(C)c3)nc(N)c2cc1OC | i | i | 30 | i | i
CCCC(=O)Oc1c(Sc2ccc(Cl)cc2)c(C)nn1-c1ccccc1 | nt | i | nt | nt | i
CCOc1ccc(-c2nnc(SCC(=O)Nc3cc(C)ccc3OC)o2)cc1 | nt | i | nt | nt | i
O=C(CN1CCCCC1)N1CCN(c2ccccc2)CC1 | i | i | i | i | i
O=C(Cn1c(-c2ccco2)nc2ccccc21)N1CCCCC1 | i | i | 46 | i | i
Cc1nc2ccc(C(=O)N3CCCC(CO)(Cc4ccc(F)cc4F)C3)cc2nc1C (stereo unspecified) | i | i | 30 | i | i
COc1ccccc1OC(=O)C1CC(=O)N(c2ccc(Cl)cc2)C1 (stereo unspecified) | i | 34 | i | i | i
CNC(=O)CSc1nnnn1-c1cc(C)ccc1C | i | 46 | i | i | i
CCc1ccccc1NC(=O)CSc1nncn2c1cc1oc(C)cc12 | nt | i | nt | nt | i
CCOC(=O)CC1=C(C#N)C(c2cccnc2)C(C(=O)OCC)=C(N)O1 (stereo unspecified) | i | i | 38 | i | i
CC1CN(CCOCCSc2ccc(Cl)cc2)CC(C)O1 (stereo unspecified) | i | i | 50 | i | i
COc1ccccc1N1CCN(CCCC(=O)c2ccc(F)cc2)CC1 | i | i | 69.6 | i | i
CC1(C(=O)NCc2ccccc2Br)CCN1Cc1ccc(-c2ccccn2)cc1 (stereo unspecified) | i | nt | nt | i | nt
COC(=O)C1CCN(S(=O)(=O)c2ccc(NC(C)=O)cc2)CC1 | i | i | i | i | i
SMILES | D2 ag-1 | D2 PAM-1 | D2 antag | D2 PAM-2 | D2 ag-2
CC(C)c1ccc(NC(=O)c2cc(S(=O)(=O)N(C)C3CCCCC3)ccc2F)cc1 | nt | i | nt | nt | i
O=C(O)C1CCCCC1C(=O)Nc1ccc(S(=O)(=O)N2CCCCCC2)cc1 (stereo unspecified) | i | i | i | i | i
CCc1nnc(NC(=O)CN2CCC(O)(c3ccccc3OC)CC2)s1 | i | i | i | i | i
CCCCOc1ccc2c(C)cc(=O)oc2c1OCCCC | i | i | 43 | i | i
CSc1ccccc1NC(=O)Nc1cccc(Cl)c1 | i | i | 36 | i | i
CCn1cc(CN2CCC(C(=O)Nc3cccc(-c4cccc(F)c4)c3)CC2)cn1 | i | i | i | i | i
Cc1ccc(NC(=O)c2ccc3c(c2)OCCO3)cc1S(=O)(=O)Nc1cccc(Cl)c1 | i | i | 31.3 | i | i
